Laboratory results from PubChem BioAssay.
Activity calls are given as the source filed them.

Tests used:
[1] = binders of probe aFSTL3 on microarray, primary screen, stem cell growth factor project, biochemical, small-molecule microarray, fluorescence 635/667 (AID 1064); conditions: higher = more signal;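 also: measures binding of the biotinylated anti-FSTL3 antibody to printed compounds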
[2] = binders from COS7 lysate, DM2A8 probe, primary screen, torsin A project, cell lysate, small-molecule microarray, fluorescence 635/667 (AID 1065); conditions: higher = more signal, COS7 lysate expressing mutant human TOR1A
[3] = binders of probe aFGF2 on microarray, primary screen, stem cell growth factor project, biochemical, small-molecule microarray, fluorescence 635/667 (AID 1067); conditions: higher = more signal;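 also: measures binding of biotinylated aFGF2 protein to printed compounds on slides; z-score merges feature fluorescence and signal-to-noise across triplicate slides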
[4] = binders of probe aFGF10 on microarray, primary screen, stem cell growth factor project, biochemical, small-molecule microarray, fluorescence 635/667 (AID 1071); conditions: higher = more signal;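 also: score merges 667 nm spot intensity and signal to noise from triplicate slides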
[5] = molecular target: Neurogenic locus notch homolog protein 2 (Homo sapiens) (UniProt Q04721); test: Notch2 binders on small-molecule microarrays, primary screen, biochemical, small-molecule microarray, 635 nm fluorescence, stem cell growth factors (AID 1073); conditions: Notch2 binding, higher = more signal
[6] = molecular target: Pro-neuregulin-1, membrane-bound isoform (Homo sapiens) (UniProt Q02297); test: NRG1 binders on small-molecule microarrays, primary screen, psychiatric disease protein project, biochemical, small-molecule microarray, fluorescence 635/667 (AID 1075); conditions: NRG1 binding, 635 nm fluorescence, higher = more signal;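 also: score combines 667 nm spot fluorescence with signal to noise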
[7] = system: Neuregulin-1 EGF-like domain; test: binders of neuregulin-1 EGF-like domain, primary screen, biochemical, small-molecule microarray, 635 nm fluorescence (AID 1081); conditions: small-molecule microarray binding, higher = more signal;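 also: binding of the protein to compounds printed on small-molecule microarray slides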
[8] = FRG1 promoter luciferase signal modulators, primary screen, FRG1 inhibition for FSHD, cell-based, C2C12 myotubes, firefly/Renilla luciferase, luminescence (AID 1084); conditions: higher = more signal, called active from +8 up or from −8 down
[9] = binders of probe aFST on microarray, primary screen, stem cell growth factor project, biochemical, small-molecule microarray, fluorescence 635/667 (AID 1086); conditions: higher = more signal;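 also: score merges 667 nm fluorescence with signal-to-noise of each printed compound spot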
[10] = binders of probe aHhip on microarray, primary screen, stem cell growth factor project, biochemical, small-molecule microarray, fluorescence 635/667 (AID 1087); conditions: higher = more signal;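 also: score merges spot fluorescence at 667nm with spot signal to noise ratio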
[11] = system: PRMT1 (protein arginine N-methyltransferase 1); test: PRMT1 binders on small-molecule microarrays, primary screen, biochemical, small-molecule microarray, 635 nm fluorescence (AID 1088); conditions: small-molecule microarray binding, higher = more signal;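 also: binding of Prmt1 protein to compounds spotted on small-molecule microarray slides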
[12] = yeast growth modulation, basal conditions, primary screen, YJM789 clinical isolate, OD600, 24 h (AID 1089);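 also: growth of clinical yeast isolate S. cerevisiae YJM 789 seeded 1000 cells per well; test concentration not given here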; conditions: S. cerevisiae YJM789 growth, higher = more signal, called active from +8 up or from −8 down
[13] = fission yeast growth modulation, primary screen, strain 972, OD600, 24 h, no modulator (AID 1090);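 also: basal condition with compound alone and no growth modifier present; test concentration not given here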; conditions: S. pombe 972 growth, higher = more signal, called active from +8 up or from −8 down
[14] = S. cerevisiae growth modulation with rapamycin, primary screen, strain BY4716, OD600, 96 h (AID 1091); conditions: higher = more signal, called active from +8 up or from −8 down; also: test concentration not given here
[15] = molecular target: Torsin-1A-interacting protein 2 (Homo sapiens) (UniProt Q8NFQ8); test: LULL1 binders on small-molecule microarray, primary screen, cell lysate, human LULL1 lysate, 635/667 nm fluorescence (AID 1092); conditions: hLULL1 lysate binding, 635 nm fluorescence, higher = more signal;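 also: probe is lysate of COS7 cells overexpressing human LULL1; score merges per-feature 667 nm fluorescence with signal-to-noise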
[16] = E. coli growth modulation, two-sided OD650, primary screen, E. coli filamentation project, strain DRC41, 24 h (AID 1093); conditions: OD650, 24 h, higher = more signal, called active from +8 up or from −8 down;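 also: MC1000 strain lacking acrAB efflux and sulA so SOS filamentation is blocked; test concentration not given here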
[17] = small-molecule microarray binders of probe aLefty2, primary screen, biochemical, biotinylated probe, 635/667 nm fluorescence (AID 1094); conditions: higher = more signal;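 also: score merges spot fluorescence near 667 nm with spot signal-to-noise ratio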
[18] = system: Noggin (protein binding on small-molecule microarray); test: Noggin binders on small-molecule microarray, primary screen, biochemical, 635/667 nm fluorescence (AID 1095); conditions: 635 nm fluorescence, higher = more signal;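 also: score merges 667 nm feature fluorescence with signal to noise over triplicate slides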
[19] = molecular target: Neurogenic locus notch homolog protein 3 (Homo sapiens) (UniProt Q9UM47); test: NOTCH3 binders on small-molecule microarray, primary screen, biochemical, 635/667 nm fluorescence (AID 1096); conditions: NOTCH3 binding, 635 nm fluorescence, higher = more signal
[20] = small-molecule microarray binders of probe aEGFR, primary screen, biochemical, biotinylated probe, 635/667 nm fluorescence (AID 1097); conditions: higher = more signal;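 also: probe is a biotinylated anti-EGFR antibody binding compounds printed on slides; score combines fluorescence near 667 nm and signal to noise of each spot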

Chain of Pro-neuregulin-1, membrane-bound isoform (Homo sapiens) (Q02297 whole entry, looked up, the tested form may be a part, canonical isoform): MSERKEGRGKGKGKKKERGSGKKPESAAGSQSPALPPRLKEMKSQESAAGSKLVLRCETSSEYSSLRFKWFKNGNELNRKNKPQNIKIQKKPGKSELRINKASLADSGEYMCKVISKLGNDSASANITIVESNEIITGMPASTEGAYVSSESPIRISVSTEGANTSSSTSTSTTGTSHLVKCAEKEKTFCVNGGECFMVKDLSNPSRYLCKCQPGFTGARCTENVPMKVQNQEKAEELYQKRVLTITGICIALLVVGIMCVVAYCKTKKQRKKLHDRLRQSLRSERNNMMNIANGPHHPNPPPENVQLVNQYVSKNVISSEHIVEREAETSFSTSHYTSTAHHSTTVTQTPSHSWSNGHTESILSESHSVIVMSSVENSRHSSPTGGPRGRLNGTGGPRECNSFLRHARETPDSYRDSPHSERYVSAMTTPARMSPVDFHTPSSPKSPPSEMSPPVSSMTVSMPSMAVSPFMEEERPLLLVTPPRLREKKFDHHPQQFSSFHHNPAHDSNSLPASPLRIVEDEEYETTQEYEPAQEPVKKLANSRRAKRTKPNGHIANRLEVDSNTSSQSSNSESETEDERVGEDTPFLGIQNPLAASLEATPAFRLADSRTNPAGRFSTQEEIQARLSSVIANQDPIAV
Chain of Neurogenic locus notch homolog protein 2 (Homo sapiens) (Q04721 whole entry, looked up, canonical isoform): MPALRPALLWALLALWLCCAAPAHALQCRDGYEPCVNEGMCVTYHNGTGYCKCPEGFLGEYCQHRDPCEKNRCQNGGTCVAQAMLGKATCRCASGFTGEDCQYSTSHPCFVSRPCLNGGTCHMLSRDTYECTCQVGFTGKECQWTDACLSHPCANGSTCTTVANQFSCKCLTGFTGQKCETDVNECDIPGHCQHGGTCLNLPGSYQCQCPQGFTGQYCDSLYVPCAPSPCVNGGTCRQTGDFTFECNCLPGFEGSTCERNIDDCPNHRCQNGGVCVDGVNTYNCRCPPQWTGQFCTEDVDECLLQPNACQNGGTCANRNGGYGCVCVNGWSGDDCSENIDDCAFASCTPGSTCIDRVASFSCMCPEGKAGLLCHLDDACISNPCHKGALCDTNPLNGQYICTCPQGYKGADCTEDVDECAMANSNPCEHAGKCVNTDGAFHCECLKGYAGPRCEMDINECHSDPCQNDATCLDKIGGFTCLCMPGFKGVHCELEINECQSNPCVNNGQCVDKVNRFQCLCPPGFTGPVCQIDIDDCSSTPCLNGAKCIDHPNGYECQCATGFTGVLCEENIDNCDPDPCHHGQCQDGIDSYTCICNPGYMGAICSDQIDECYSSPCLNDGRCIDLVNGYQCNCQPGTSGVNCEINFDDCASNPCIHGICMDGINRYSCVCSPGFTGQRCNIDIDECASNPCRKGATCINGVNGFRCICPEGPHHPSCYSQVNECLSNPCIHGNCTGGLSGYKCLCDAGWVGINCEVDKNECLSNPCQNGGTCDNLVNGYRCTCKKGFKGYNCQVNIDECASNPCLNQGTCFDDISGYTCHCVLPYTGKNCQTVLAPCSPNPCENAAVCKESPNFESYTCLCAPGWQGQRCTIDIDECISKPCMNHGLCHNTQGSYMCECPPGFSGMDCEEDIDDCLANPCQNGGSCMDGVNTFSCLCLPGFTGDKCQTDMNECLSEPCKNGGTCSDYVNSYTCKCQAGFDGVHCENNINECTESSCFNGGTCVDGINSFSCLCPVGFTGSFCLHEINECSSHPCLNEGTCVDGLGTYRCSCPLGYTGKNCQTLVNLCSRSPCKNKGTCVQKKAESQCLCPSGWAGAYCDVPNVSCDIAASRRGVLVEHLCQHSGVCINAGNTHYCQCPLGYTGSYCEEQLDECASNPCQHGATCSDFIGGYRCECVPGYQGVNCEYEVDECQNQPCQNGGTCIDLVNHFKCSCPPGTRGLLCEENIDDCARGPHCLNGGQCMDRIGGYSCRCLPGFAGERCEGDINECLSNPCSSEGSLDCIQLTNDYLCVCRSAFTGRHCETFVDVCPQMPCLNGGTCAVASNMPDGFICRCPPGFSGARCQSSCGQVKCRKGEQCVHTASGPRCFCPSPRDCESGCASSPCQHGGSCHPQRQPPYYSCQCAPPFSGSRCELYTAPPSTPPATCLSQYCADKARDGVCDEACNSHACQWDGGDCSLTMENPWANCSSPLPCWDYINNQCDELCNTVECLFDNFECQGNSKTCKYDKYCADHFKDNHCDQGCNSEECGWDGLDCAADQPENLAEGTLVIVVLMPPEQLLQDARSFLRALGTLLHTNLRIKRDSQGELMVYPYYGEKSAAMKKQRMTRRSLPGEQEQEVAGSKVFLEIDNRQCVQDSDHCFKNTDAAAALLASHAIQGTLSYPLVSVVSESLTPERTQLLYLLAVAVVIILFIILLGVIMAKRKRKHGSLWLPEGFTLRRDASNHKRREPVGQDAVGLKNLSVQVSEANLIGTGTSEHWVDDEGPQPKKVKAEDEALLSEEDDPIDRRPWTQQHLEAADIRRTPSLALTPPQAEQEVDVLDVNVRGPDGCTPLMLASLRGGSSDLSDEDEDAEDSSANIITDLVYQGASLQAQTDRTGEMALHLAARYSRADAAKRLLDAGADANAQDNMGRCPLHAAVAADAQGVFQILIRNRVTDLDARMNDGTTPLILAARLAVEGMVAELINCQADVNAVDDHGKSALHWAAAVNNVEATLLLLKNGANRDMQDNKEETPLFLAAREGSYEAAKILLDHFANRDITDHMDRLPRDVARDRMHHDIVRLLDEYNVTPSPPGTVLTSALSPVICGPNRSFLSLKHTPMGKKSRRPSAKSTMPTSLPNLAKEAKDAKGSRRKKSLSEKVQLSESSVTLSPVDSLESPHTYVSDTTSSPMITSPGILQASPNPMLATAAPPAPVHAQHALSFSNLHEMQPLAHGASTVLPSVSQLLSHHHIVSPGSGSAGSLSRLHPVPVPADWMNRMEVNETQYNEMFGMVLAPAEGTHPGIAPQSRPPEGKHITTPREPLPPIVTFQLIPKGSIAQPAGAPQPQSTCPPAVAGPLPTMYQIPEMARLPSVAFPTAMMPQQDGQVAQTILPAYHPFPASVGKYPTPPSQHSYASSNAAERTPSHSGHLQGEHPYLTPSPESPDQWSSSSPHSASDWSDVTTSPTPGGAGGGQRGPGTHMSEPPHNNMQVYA
Chain of Torsin-1A-interacting protein 2 (Homo sapiens) (Q8NFQ8 whole entry, looked up): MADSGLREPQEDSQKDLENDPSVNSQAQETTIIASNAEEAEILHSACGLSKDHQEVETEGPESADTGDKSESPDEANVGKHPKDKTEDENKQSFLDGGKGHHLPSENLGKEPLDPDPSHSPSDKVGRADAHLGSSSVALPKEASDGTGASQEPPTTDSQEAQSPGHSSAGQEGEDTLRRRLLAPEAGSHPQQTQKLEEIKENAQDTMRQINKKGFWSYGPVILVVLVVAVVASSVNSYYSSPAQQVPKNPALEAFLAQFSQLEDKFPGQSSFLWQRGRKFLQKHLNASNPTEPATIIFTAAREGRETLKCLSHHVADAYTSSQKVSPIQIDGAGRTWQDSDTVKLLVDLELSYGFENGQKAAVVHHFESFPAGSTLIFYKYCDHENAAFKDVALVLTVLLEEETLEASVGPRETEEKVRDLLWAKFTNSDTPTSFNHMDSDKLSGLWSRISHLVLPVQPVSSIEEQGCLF

Compound: C#CCCCON=C1C[C@@H](O)[C@@H](O)[C@@H]2[C@@H]3C(=O)N(CC)C(=O)[C@@H]3CC[C@H]12
- composite z-score [1]: -0.281
- composite z-score [2]: 0.368
- composite z-score [3]: -0.0885
- composite z-score [4]: 0.236
- composite z-score [5]: 0.03
- composite z-score [6]: 1.16
- composite z-score [7]: 0.528
- z-score [8]: -0.234 (inactive)
- composite z-score [9]: 0.0594
- composite z-score [10]: -0.128
- composite z-score [11]: 1.37
- z-score [12]: -0.276 (inactive)
- z-score [13]: -0.26 (inactive)
- z-score [14]: -0.247 (inactive)
- composite z-score [15]: 2.11
- z-score [16]: 0.216 (inactive)
- composite z-score [17]: -0.25
- composite z-score [18]: 0.726
- composite z-score [19]: 0.348
- composite z-score [20]: -0.174

Compound: CCO[C@H](c1cc(OC)cc([N+](=O)[O-])c1OC)[C@H](C)[C@@H](OC)[C@H](C)C=CCC(=O)OC
- composite z-score [1]: 0.0456
- composite z-score [2]: 0.32
- composite z-score [3]: -0.0241
- composite z-score [4]: -0.105
- composite z-score [5]: 0.174
- composite z-score [6]: 0.339
- composite z-score [7]: 0.66
- z-score [8]: -0.0602 (inactive)
- composite z-score [9]: 0.414
- composite z-score [10]: -0.317
- composite z-score [11]: 0.836
- z-score [12]: 0.443 (inactive)
- z-score [13]: -0.463 (inactive)
- z-score [14]: -0.604 (inactive)
- composite z-score [15]: 0.945
- z-score [16]: -0.466 (inactive)
- composite z-score [17]: 0.0632
- composite z-score [18]: -0.0645
- composite z-score [19]: 1.06
- composite z-score [20]: -0.0069

Compound: COC(=O)[C@H](C)NC(=O)CCC1CC(OC(=O)NCc2cccc3ccccc23)CC2(CCCC(COC(=O)NCCc3ccccc3OC)O2)O1 (stereo not given in full)
- composite z-score [1]: -0.629
- composite z-score [2]: 0.0902
- composite z-score [3]: -0.076
- composite z-score [4]: 0.612
- composite z-score [5]: 1.24
- composite z-score [6]: 1.15
- composite z-score [7]: 1.21
- z-score [8]: 2.21 (inactive)
- composite z-score [9]: 0.573
- composite z-score [10]: 0.24
- composite z-score [11]: 1.37
- z-score [12]: 0.502 (inactive)
- z-score [13]: 1.02 (inactive)
- z-score [14]: 2.03 (inactive)
- composite z-score [15]: 2.38
- z-score [16]: 0.476 (inactive)
- composite z-score [17]: -0.0179
- composite z-score [18]: 1.14
- composite z-score [19]: 0.817
- composite z-score [20]: 0.0066

Compound: CCOC(=O)CCN1C(=O)[C@H]2[C@H]3[C@H](O)[C@H](O)CC(=NOCC=C(C)CCC=C(C)C)[C@H]3CC[C@H]2C1=O
- composite z-score [1]: -0.137
- composite z-score [2]: 0.757
- composite z-score [3]: -0.0734
- composite z-score [4]: -0.274
- composite z-score [5]: 0.762
- composite z-score [6]: -0.601
- composite z-score [7]: -1.74
- z-score [8]: -0.815 (inactive)
- composite z-score [9]: 0.752
- composite z-score [10]: 0.0722
- composite z-score [11]: 0.467
- z-score [12]: 0.273 (inactive)
- z-score [13]: -0.215 (inactive)
- z-score [14]: -0.188 (inactive)
- composite z-score [15]: 0.0139
- z-score [16]: 0.857 (inactive)
- composite z-score [17]: 0.287
- composite z-score [18]: 0.386
- composite z-score [19]: 0.089
- composite z-score [20]: 0.106

Compound: COc1cccc([C@H]2Oc3ccc(OC)cc3C(=NO[C@@H](C)c3cc(-c4c(C)cc(C)cc4C)no3)[C@@H]2O)c1
- composite z-score [1]: 2.15
- composite z-score [2]: -0.187
- composite z-score [3]: -0.238
- composite z-score [4]: -1.44
- composite z-score [5]: -2.2
- composite z-score [6]: -0.144
- composite z-score [7]: -0.393
- z-score [8]: -3.59 (inactive)
- composite z-score [9]: -0.391
- composite z-score [10]: -0.45
- composite z-score [11]: -0.506
- z-score [12]: 0.463 (inactive)
- z-score [13]: 1.49 (inactive)
- z-score [14]: 0.626 (inactive)
- composite z-score [15]: -0.141
- z-score [16]: -0.169 (inactive)
- composite z-score [17]: 0.25
- composite z-score [18]: -2.14
- composite z-score [19]: -2.58
- composite z-score [20]: -0.434

Compound: CC(C)=CCCC(C)=CCON=C1C[C@@H](O)[C@@H](O)[C@@H]2[C@@H]3C(=O)N(c4cccc(Oc5ccccc5)c4)C(=O)[C@@H]3CC[C@H]12
- composite z-score [1]: -0.304
- composite z-score [2]: -0.0323
- composite z-score [3]: -0.0296
- composite z-score [4]: 0.0259
- composite z-score [5]: 0.206
- composite z-score [6]: 0.691
- composite z-score [7]: 0.877
- z-score [8]: 0.122 (inactive)
- composite z-score [9]: 0.305
- composite z-score [10]: 0.06
- composite z-score [11]: 1.04
- z-score [12]: 0.788 (inactive)
- z-score [13]: -0.0823 (inactive)
- z-score [14]: -0.407 (inactive)
- composite z-score [15]: 1.12
- z-score [16]: 0.204 (inactive)
- composite z-score [17]: -0.138
- composite z-score [18]: 0.485
- composite z-score [19]: 0.782
- composite z-score [20]: 0.0209

Compound: CC(=O)OC[C@H]1O[C@H](CC=NOC(C)CN2CCCc3nc(C)c(C)cc32)C=C[C@@H]1OC(C)=O (stereo not given in full)
- composite z-score [1]: -0.255
- composite z-score [2]: 0.28
- composite z-score [3]: -0.0621
- composite z-score [4]: 0.677
- composite z-score [5]: 0.804
- composite z-score [6]: -0.188
- composite z-score [7]: 0.819
- z-score [8]: 0.437 (inactive)
- composite z-score [9]: 0.371
- composite z-score [10]: 0.0637
- composite z-score [11]: 1.19
- z-score [12]: 0.489 (inactive)
- z-score [13]: 0.483 (inactive)
- z-score [14]: -0.344 (inactive)
- composite z-score [15]: 0.771
- z-score [16]: 1.14 (inactive)
- composite z-score [17]: 0.0961
- composite z-score [18]: 0.977
- composite z-score [19]: 1.04
- composite z-score [20]: 0.0473

Compound: CC(=O)OC[C@H]1O[C@H](CCON=C(C)C)C=C[C@@H]1OC(C)=O
- composite z-score [1]: -0.711
- composite z-score [2]: -0.224
- composite z-score [3]: -0.116
- composite z-score [4]: 0.146
- composite z-score [5]: 0.121
- composite z-score [6]: -0.172
- composite z-score [7]: -0.529
- z-score [8]: 0.2 (inactive)
- composite z-score [9]: 0.36
- composite z-score [10]: -0.0645
- composite z-score [11]: 0.0126
- z-score [12]: 0.765 (inactive)
- z-score [13]: 0.568 (inactive)
- z-score [14]: 0.748 (inactive)
- composite z-score [15]: 0.24
- z-score [16]: 0.193 (inactive)
- composite z-score [17]: -0.152
- composite z-score [18]: 0.373
- composite z-score [19]: 0.0158
- composite z-score [20]: -0.0364

Compound: CCOC(=O)CCN1C(=O)[C@H]2[C@H]3[C@H](O)[C@H](O)CC(=NNC(=O)OCc4ccccc4)[C@H]3CC[C@H]2C1=O
- composite z-score [1]: -0.594
- composite z-score [2]: 1.05
- composite z-score [3]: -0.133
- composite z-score [4]: -0.884
- composite z-score [5]: -0.871
- composite z-score [6]: -1.03
- composite z-score [7]: -1.43
- z-score [8]: -0.695 (inactive)
- composite z-score [9]: 0.138
- composite z-score [10]: -0.0632
- composite z-score [11]: -0.0993
- z-score [12]: -0.756 (inactive)
- z-score [13]: 0.59 (inactive)
- z-score [14]: -0.596 (inactive)
- composite z-score [15]: -1.53
- z-score [16]: -0.287 (inactive)
- composite z-score [17]: -0.0515
- composite z-score [18]: 0.608
- composite z-score [19]: 0.032
- composite z-score [20]: -0.103

Compound: CCOC(=O)[C@H](Cc1ccccc1)NC(=O)CCC1CC(OC(=O)NCc2cccc3ccccc23)CC2(CCCC(COC(=O)NCCc3ccccc3OC)O2)O1 (stereo not given in full)
- composite z-score [1]: -0.568
- composite z-score [2]: 0.0631
- composite z-score [3]: -0.0538
- composite z-score [4]: 0.586
- composite z-score [5]: 0.967
- composite z-score [6]: 0.341
- composite z-score [7]: 1.02
- z-score [8]: 1.37 (inactive)
- composite z-score [9]: 0.327
- composite z-score [10]: 0.0623
- composite z-score [11]: 1.4
- z-score [12]: 0.105 (inactive)
- z-score [13]: 0.503 (inactive)
- z-score [14]: 0.296 (inactive)
- composite z-score [15]: 1.95
- z-score [16]: -0.164 (inactive)
- composite z-score [17]: 0.0108
- composite z-score [18]: 0.591
- composite z-score [19]: 0.819
- composite z-score [20]: -0.0396
